Screening results deposited in PubChem BioAssay by several laboratories.
BJeLR lethal – kills HRASV12-expressing BJeLR cells | BJeLR (HRASV12) viability, CellTiter-Glo ATP luminescence, 48 h | inhibition, % (test concentration not listed) | hit rate 0.17% among 300,000 | AID 1554; in the data active = inhibition above about 50%
PrPC TRFRET – inhibitors of human cell surface prion protein PrPC; inhibition, % at 13.8 µM; hit rate 0.43% among 370,000; AID 720596; TR-FRET read-out; P04156; in the data active = inhibition above about 24%
SARS 3CLpro inh – SARS-CoV 3CLpro protease inhibition | recombinant SARS-CoV 3CLpro, quenched FRET peptide cleavage | P0C6X7 | hit rate 0.14% among 290,000 | AID 1706 | inhibition, % at 6 µM; in the data active = inhibition above about 12%
DUSP3 inh – inhibitors of human VHR1 phosphatase (DUSP3); recombinant VHR phosphatase, pNPP absorbance; inhibition, % at 13.3 µM; P51452; hit rate 0.52% among 290,000; AID 1654; in the data active = inhibition above about 50%
PrPC TRFRET cf – confirmation of inhibitors of cell surface human prion protein | shares compounds with PrPC TRFRET | cell surface PrPC level, TR-FRET | inhibition, % at 13.8 µM | hit rate 65% among 1,500; in the data active = inhibition above about 25%
LD9 cytotox – counter-screen for PrPc inhibitors: cytotoxicity in LD9 cells. shares compounds with PrPC TRFRET. luminescence viability. inhibition, % at 13.8 µM. hit rate 29% among 1,500; in the data active = inhibition above about 9.5%
Hits are given with their value; . = inactive; / = no result shown. Hits are enriched below; roughly 1.1% of the tested compounds scored in any of these assays.

SMILES | BJeLR lethal | PrPC TRFRET | SARS 3CLpro inh | DUSP3 inh | PrPC TRFRET cf | LD9 cytotox
COc1ccccc1OCc1cc(C(=O)N(C)CCC2CCCCO2)no1 (stereo unspecified) | . | . | . | . | / | /
CCN(CC)CCNc1c(C)cc(CO)c(Cl)c1C | / | . | / | / | / | /
O=C(Nc1ccncc1)c1cccc(S(=O)(=O)N2CCc3ccccc32)c1 | . | 24.5 | / | / | 25.5 | 12.6
COc1ccc(S(=O)(=O)N(C)C[C@@H]2Oc3c(NC(=O)Nc4cccc5ccccc45)cccc3C(=O)N([C@@H](C)CO)C[C@H]2C)cc1 | / | . | / | / | / | /
CC(Sc1cnc2ccccc2n1)C(=O)O (stereo unspecified) | . | 39.4 | . | . | 47.4 | .
NC(c1csc(Nc2ccc(C(=O)c3ccccc3)cc2)n1)C1CCCCC1 (stereo unspecified) | / | 38 | / | / | 41 | .
Cc1cccc(-c2cccc3c4c([nH]c23)[C@@H]2C[C@H](N(C)C(=O)C3CCCCC3)[C@H]([C@H](C)O)CN2CC4)c1 | / | . | / | / | / | /
COC(=O)c1sc(NC(=S)NNC(=O)c2c(Br)c(C)nn2C)c(C(=O)OC)c1C | . | 131.9 | . | . | 146.1 | .
Cc1ccc(-c2nc3ccc(Br)cn3c2Cc2cccc(Cl)c2)cc1 | / | . | / | / | / | /
Cc1cc(SC(C)C(=O)O)nc2ccccc12 (stereo unspecified) | . | 46.4 | . | . | 75.5 | .
CCOC(=O)CSc1nc(C2CC2)nc2ccccc12 | . | 25.2 | . | . | 42.7 | .
COCCCn1c(SCc2ccc(OC)cc2)nc2cc(OC)c(OC)cc2c1=N | . | 119 | . | . | . | .
CC(O)C1C=CC=CC(=O)OC2CC3OC4C5OC5(C)C(O)CC4(COC(=O)C(O)C(C)CCO1)C2(C)C31CO1 (stereo unspecified) | / | 92 | / | / | 99 | 40
COC(=O)CSc1nc(C(C)C)nc2ccccc12 | . | 121.0 | . | . | 123.4 | .
CC1=C(C)[N+](=O)C2(O)CCCCC2(C)N1[O-] (stereo unspecified) | . | 36 | . | . | . | .
COC(=O)c1cc2c(c3c4cc(C)ccc4n(S(=O)(=O)c4cccc(C)c4)c13)C(=O)N(Cc1ccc(N(C)C)cc1)C2 | / | . | / | / | / | /
CCOC(=O)c1sc(NC(=O)C2CC2)cc1C | . | . | . | . | / | /
N#CC1=C2SCN(Cc3ccccc3)CN2C(=O)CC1c1cccs1 (stereo unspecified) | . | 27 | . | . | 56 | .
CCOC(=O)CSc1nc(C(C)(C)C)nc2ccccc12 | . | 31.7 | . | . | 58.3 | .
COc1ccc(CCNC(=O)CSc2nn3c(=O)c(C)nnc3s2)cc1OC | . | 25 | . | . | . | .
Oc1ccc(-c2cnc3c(Nc4cccc(OC(F)(F)C(F)F)c4)nccn23)cc1 | / | 25 | / | / | 25 | .
OC(COc1ccc2ccccc2c1Br)Cn1cnc(-c2ccccc2)c1 (stereo unspecified) | . | 65.4 | . | . | 83.6 | .
Cc1ccc(Cc2nc(-c3ccncc3)no2)cc1 | . | 71.6 | . | . | . | .
COc1ccc2c(C)c(C(=O)N3CC[C@@H](N4CCC(O)CC4)[C@H](O)C3)oc2c1 | . | . | . | . | / | /
COc1ccc(-c2cc3c(c4c2ccn4C)C2CCC3O2)cn1 (stereo unspecified) | / | . | / | / | / | /
SMILES | BJeLR lethal | PrPC TRFRET | SARS 3CLpro inh | DUSP3 inh | PrPC TRFRET cf | LD9 cytotox
CCOC(=O)COc1ccc2ccccc2c1/C=C/[N+](=O)[O-] | . | . | . | . | / | /
CC(=O)c1nnn(-c2nc(N)nc(N(c3ccccc3)c3ccccc3)n2)c1C | . | 25 | . | . | 91 | .
O=C(NC(Nc1nc2ccc([N+](=O)[O-])cc2s1)(C(F)(F)F)C(F)(F)F)c1cccnc1 | . | 42 | . | . | 52 | 59
CCOC(=O)CSc1nc(C(C)C)nc2ccccc12 | . | 110.3 | . | . | 122.8 | .
Cc1nc2ccc(Br)cc2c(-c2ccccc2)c1C(=O)O | . | 61.9 | . | . | 81.9 | .
Cc1cc(C)n(CCCNC(=O)c2ccc(C)c(S(=O)(=O)N3CCOCC3)c2)n1 | . | . | / | / | / | /
C[C@@H]1CN([C@H](C)CO)C(=O)CCCn2cc(nn2)CO[C@H]1CN(C)S(=O)(=O)c1cccs1 | / | . | / | / | / | /
CC(C)NC(=O)N[C@@H]1C[C@@H]2O[C@@H](CO)CC[C@@H]2O[C@@H]1CCc1ccc(-c2ccc(F)cc2)cc1 | / | . | / | / | / | /
O=C(Nc1ccc2c(c1)OCO2)c1cc(-c2ccc(O)cc2)on1 | . | 32.0 | . | . | . | .
COC(=O)C1=C(C)N(Cc2ccccc2C(F)(F)F)C(=NCc2ccc(C(F)(F)F)cc2)NC1c1ccccc1 (stereo unspecified) | / | . | / | / | / | /
NC(=O)c1cc(NC(=O)c2cc(Br)c(Br)s2)cc(C(N)=O)c1 | . | 46 | . | . | 47 | .
COC(=O)c1c(-c2ccccc2)noc1C | . | . | . | . | / | /
CC[C@@H](C(=O)[C@@H](C)[C@@H](O)[C@H](C)CCc1ccc(C)c(O)c1C(=O)O)[C@H]1O[C@](CC)([C@H]2CC[C@](O)(CC)[C@H](C)O2)C[C@@H]1C | . | 75 | . | . | 69 | 44
COC1OC2COC(c3ccccc3)OC2C2OC12 (stereo unspecified) | / | . | / | / | / | /
CCOc1ncccc1C(=O)NCCc1ccc(Cl)cc1 | . | . | . | . | / | /
CC(=O)OC1CC2OC3C=C(C)CCC3(C)C1(C)C21CO1 (stereo unspecified) | / | 90.5 | / | / | 100.9 | 32.2
O=C(NC(NNc1ccc([N+](=O)[O-])cc1)(C(F)(F)F)C(F)(F)F)c1ccccc1Cl | . | . | . | . | / | /
COC(=O)[C@]12C[C@H](CC(=O)NCc3ccc(C)o3)C(=O)N(Cc3ccc4c(c3)OCO4)C1=C[C@H](COCc1ccccc1)O[C@@H]2C | / | . | / | / | / | /
COc1ccccc1Cn1c(=S)[nH]c2ccc(F)cc2c1=O | . | 108.0 | . | . | 131.3 | .
CCCCCCCCN1C(=O)[C@@H](CC(=O)NCCCN2CCCC2=O)C[C@@]2(C(=O)OC)C1=C[C@H](C(C)(C)C)O[C@@H]2C | / | . | / | / | / | /
O=C(NC(Nc1nc2ccc([N+](=O)[O-])cc2s1)(C(F)(F)F)C(F)(F)F)c1ccccc1Cl | 60 | 67 | . | . | 66 | 63
Cc1cc(C)nc(NC(=O)c2ccc(COc3ccccc3Cl)cc2)c1 | . | 27.0 | . | . | . | .
CC(=O)NC12CC3CC(C1)CC(C(=O)NCc1ccc(C)cc1)(C3)C2 | . | . | . | . | / | /
CCC1(CC)Cc2ccccc2-c2[nH]c(=S)[nH]c(=O)c21 | . | 79.4 | / | / | 100.2 | .
COCCCN1C(=O)C(=O)/C(=C(/O)c2ccc(OCC(C)C)cc2C)C1c1cccnc1 (stereo unspecified) | . | 25.7 | . | . | 36.4 | .
SMILES | BJeLR lethal | PrPC TRFRET | SARS 3CLpro inh | DUSP3 inh | PrPC TRFRET cf | LD9 cytotox
CCN(CC)S(=O)(=O)c1ccc2c(c1)nc(CCC(=O)OCC(=O)Nc1cc(Cl)cc(Cl)c1)n2C | . | 27.6 | . | . | . | .
COc1ccc(S(=O)(=O)NC(=O)C2(C)CCN2C(=O)C(C)(C)c2ccccc2)cc1 (stereo unspecified) | / | . | / | / | / | /
O=C(CSc1nnc(-c2ccco2)o1)N1CCCCC1 | . | . | . | . | / | /
CCOC(=O)c1c(NC(=O)CSc2nnc(Cc3ccccc3)o2)sc(C(C)=O)c1C | . | 26.9 | . | . | . | .
CCN(CC)C(=S)Nc1cc(C(=O)OC)ccc1C(=O)OC | . | 25 | . | . | . | .
O=C(N/N=C/c1ccc(O)cc1O)c1ccc(CN2C(=O)c3cccc4cccc2c34)cc1 | . | 31 | . | . | 29 | 19
CC(=O)c1ccc(Nc2nc(C(N)C3CCCCC3)cs2)cc1 (stereo unspecified) | / | 29 | / | / | 39 | .
O=C(CCc1c[nH]c2ccccc12)N1CCN(S(=O)(=O)c2ccc(F)cc2)CC1 | / | . | / | / | / | /
